Data: PubChem BioAssay (Tox21)
Results filed as inconclusive are left out. Entries that show only a call come without a potency. Active and inactive are the calls of the source. Calls follow the shape of the dose curve; as a rule, active = well fitted curve in the direction sought with a large enough effect in the repeat runs; inconclusive = weak or mixed curves; inactive = no such curve, though single readings can be large; an effect the other way counts as inactive or inconclusive.
Potency is read from the fitted curve at half-maximal effect.

Test: qHTS RealTime-Glo MT Cell Viability Assay in HEK293 cells - 8 hour (AID 1224887); also: nearly all actives have a fitted effect of over 50% in size; as to activity change, negative = cytotoxicity: top concentration of the series differs between compounds
Settings: RealTime-Glo luminescence; series mostly up to 76.8 µM
Outline: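 Cells were seeded together with NanoLuc luciferase and a prosubstrate that viable cells reduce to a luciferase substrate. After a 5 h incubation at 37 C/5% CO2, compounds were added and luminescence was measured repeatedly during 40 h of treatment.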
In the case of `COc1ccc(OC(=O)N(CC(=O)O)Cc2ccc(OCCc3nc(-c4ccccc4)oc3C)cc2)cc1`, the Potency is reported as “inactive”. In the case of `CC(CN(C)C)C(C)(O)Cc1ccc(Cl)cc1` (stereo not drawn), the Potency is reported as “inactive”. With `COC(=O)c1nc(Cl)c(Cl)nc1N` the Potency was 6.74 µM (active). In the case of `O=C(O)CCc1nc(-c2ccccc2)c(-c2ccccc2)o1`, the Potency is reported as “inactive”. For `CCC(OCCCOC)OC(C)=O` (stereo not drawn), the Potency was “inactive”. In the case of `CC1=C(Br)C(=O)C(Br)=C/C1=C(/c1ccccc1S(=O)(=O)O)c1cc(Br)c(O)c(Br)c1C`, the Potency is reported as “inactive”. With `CCCCN1CCCC1C(=O)Nc1c(C)cc(C)cc1C` (stereo not drawn) the Potency was “inactive”. In the case of `CN1C(=O)N(c2ccccc2Br)Cc2cnc(Nc3ccc4c(c3)OCC(CO)O4)nc21` (stereo not drawn), the Potency is reported as 17.4 µM (active). In the case of `CC(C)C(O)(c1ccc(OC(F)(F)F)cc1)c1cncnc1` (stereo not drawn), the Potency is reported as “inactive”. For `CC(CCC(=O)O)C(=O)O` (stereo not drawn), the Potency was “inactive”. With `CN1C(=O)c2ccccc2C1=O` the Potency was “inactive”. With `CCOc1ccccc1O[C@H](c1ccccc1)[C@H]1CNCCO1` the Potency was “inactive”. With `CCCCCC#CC(=O)OC` the Potency was “inactive”. With `NCCNCCO` the Potency was “inactive”. For `COC(=O)C1=C(C)NC(C)=C(C(=O)O[C@@H]2CCCN(Cc3ccccc3)C2)[C@@H]1c1cccc([N+](=O)[O-])c1`, the Potency was “inactive”. In the case of `COc1cc(N)c(Cl)cc1C(=O)NC1CCN(CCCOc2ccc(F)cc2)CC1OC` (stereo not drawn), the Potency is reported as 3.01 µM (active).

Test: A CellTox Green Cytotoxicity Assay to monitor cytotoxicity in HEK293 cells - 16 hour (AID 1224888); also: nearly all actives have a fitted effect of over 35% in size
Settings: CellTox Green fluorescence; series mostly up to 76.8 µM
Outline: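 Nonlytic real-time cytotoxicity: HEK293 + CellTox Green reagent plated, 5 h preincubation, pintool compound addition (23 nL in DMSO), 37 C for 40 h, fluorescence measured at successive time points.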
In the case of `Cc1ccc(Cl)c(Nc2ccccc2C(=O)O)c1Cl`, the Potency is reported as “inactive”. With `Cc1cc(=O)c2c(O)c3c(O)cc(=O)c4c3c3c(cc(O)c1c23)C(C)(C)C=4O` the Potency was 7.37 µM (active). In the case of `CCOC(=O)c1ccc(O)c(O)c1`, the Potency is reported as “inactive”. In the case of `CCCCCCCCOc1ccc(C(=O)O)cc1`, the Potency is reported as “inactive”. With `CCC1(CO)COCOC1` the Potency was “inactive”. With `O=c1cc(-c2ccccc2)oc2cc(O)cc(O)c12` the Potency was “inactive”. With `CC[C@]1(O)C[C@H]2CN(CCc3c([nH]c4ccccc34)[C@@](C(=O)OC)(c3cc4c(cc3OC)N(C=O)[C@H]3[C@@](O)(C(=O)OC)[C@H](OC(C)=O)[C@]5(CC)C=CCN6CC[C@]43[C@@H]65)C2)C1` the Potency was “inactive”. In the case of `CCOC(=O)c1ccc(C#Cc2ccc3c(c2)C(C)(C)CCS3)nc1`, the Potency is reported as “inactive”. With `COC(=O)[C@H]1[C@H]2C[C@@H]3c4[nH]c5cc(OC)ccc5c4CCN3C[C@H]2C[C@@H](OC(=O)/C=C/c2ccc(O)c(OC)c2)[C@@H]1OC` the Potency was 16.9 µM (active). In the case of `O=C1c2ccccc2C(=O)C1(O)O`, the Potency is reported as “inactive”. With `Nc1nnc(-c2ccc([N+](=O)[O-])o2)o1` the Potency was “inactive”. In the case of `Oc1ccc(Cl)c2cccnc12`, the Potency is reported as “inactive”. In the case of `CCCCCCCC/C=C\CCCCCCCCO`, the Potency is reported as “inactive”. In the case of `O=C(OCC(O)CO)c1ccccc1Nc1ccnc2cc(Cl)ccc12` (stereo not drawn), the Potency is reported as “inactive”. For `Nc1nc2ccc([N+](=O)[O-])cc2s1`, the Potency was “inactive”. In the case of `C[C@H]1C[C@H](O)c2ccsc2S1(=O)=O`, the Potency is reported as “inactive”. With `CO/N=C(/C(=O)N[C@@H]1C(=O)N2C(C(=O)O)=C(COC(N)=O)CS[C@H]12)c1ccco1` the Potency was “inactive”. In the case of `CC(CN(C)C)C(C)(O)Cc1ccc(Cl)cc1` (stereo not drawn), the Potency is reported as “inactive”. In the case of `O=C(O)CCc1nc(-c2ccccc2)c(-c2ccccc2)o1`, the Potency is reported as “inactive”. In the case of `CCC(OCCCOC)OC(C)=O` (stereo not drawn), the Potency is reported as “inactive”. In the case of `CC1=C(Br)C(=O)C(Br)=C/C1=C(/c1ccccc1S(=O)(=O)O)c1cc(Br)c(O)c(Br)c1C`, the Potency is reported as “inactive”. In the case of `CC1=Nc2ccc3ccccc3c2C1(C)C`, the Potency is reported as “inactive”. In the case of `CN1C(=O)N(c2ccccc2Br)Cc2cnc(Nc3ccc4c(c3)OCC(CO)O4)nc21` (stereo not drawn), the Potency is reported as “inactive”. In the case of `CC(C)C(O)(c1ccc(OC(F)(F)F)cc1)c1cncnc1` (stereo not drawn), the Potency is reported as “inactive”. In the case of `CC(CCC(=O)O)C(=O)O` (stereo not drawn), the Potency is reported as “inactive”. With `CN1C(=O)c2ccccc2C1=O` the Potency was “inactive”. For `CCOc1ccccc1O[C@H](c1ccccc1)[C@H]1CNCCO1`, the Potency was “inactive”. For `COC(=O)C1=C(C)NC(C)=C(C(=O)O[C@@H]2CCCN(Cc3ccccc3)C2)[C@@H]1c1cccc([N+](=O)[O-])c1`, the Potency was “inactive”. With `COc1cc(N)c(Cl)cc1C(=O)NC1CCN(CCCOc2ccc(F)cc2)CC1OC` (stereo not drawn) the Potency was “inactive”. For `CS(=O)(=O)c1ccc(-c2cn3ccccc3n2)cc1`, the Potency was “inactive”.

Test: qHTS RealTime-Glo MT Cell Viability Assay in HepG2 cells - 0 hour (AID 1224889); also: nearly all actives have a fitted effect of over 50% in size
Settings: RealTime-Glo luminescence; series mostly up to 76.8 µM
Outline: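 HepG2 suspension premixed with RealTime-Glo reagents is plated at 600 cells per well and left 5 h at 37 C/5% CO2. Compounds in DMSO then go in, and bioluminescence reflecting viable cell number is recorded over 40 h.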
In the case of `Cc1ccc(Cl)c(Nc2ccccc2C(=O)O)c1Cl`, the Potency is reported as “inactive”. In the case of `Cc1cc(=O)c2c(O)c3c(O)cc(=O)c4c3c3c(cc(O)c1c23)C(C)(C)C=4O`, the activity change, negative = cytotoxicity is reported as -2.14% [at 15.8 µM] (inactive). With `NC1[C@H]2CN(c3nc4c(cc3F)c(=O)c(C(=O)O)cn4-c3ccc(F)cc3F)C[C@@H]12` (stereo partly drawn) the Potency was “inactive”. In the case of `CCCCCCCCOc1ccc(C(=O)O)cc1`, the Potency is reported as “inactive”. For `CC1CC(OC(=O)C(O)c2ccccc2)CC(C)(C)N1C` (stereo not drawn), the Potency was “inactive”. In the case of `CC(C)(C)C(=O)C(=O)O`, the Potency is reported as “inactive”. For `CCC1(CO)COCOC1`, the Potency was “inactive”. With `CC[C@]1(O)C[C@H]2CN(CCc3c([nH]c4ccccc34)[C@@](C(=O)OC)(c3cc4c(cc3OC)N(C=O)[C@H]3[C@@](O)(C(=O)OC)[C@H](OC(C)=O)[C@]5(CC)C=CCN6CC[C@]43[C@@H]65)C2)C1` the Potency was “inactive”. For `OC(CCN1CCCC1)(c1ccccc1)C1CCCCC1` (stereo not drawn), the Potency was “inactive”. In the case of `CCOC(=O)c1ccc(C#Cc2ccc3c(c2)C(C)(C)CCS3)nc1`, the Potency is reported as “inactive”. In the case of `COC(=O)[C@H]1[C@H]2C[C@@H]3c4[nH]c5cc(OC)ccc5c4CCN3C[C@H]2C[C@@H](OC(=O)/C=C/c2ccc(O)c(OC)c2)[C@@H]1OC`, the Potency is reported as “inactive”. In the case of `O=C1c2ccccc2C(=O)C1(O)O`, the Potency is reported as “inactive”. With `Nc1nnc(-c2ccc([N+](=O)[O-])o2)o1` the Potency was “inactive”. For `Oc1ccc(Cl)c2cccnc12`, the Potency was “inactive”. In the case of `CCCCCCCC/C=C\CCCCCCCCO`, the Potency is reported as “inactive”. For `Nc1nc2ccc([N+](=O)[O-])cc2s1`, the Potency was “inactive”. With `CC(CC1c2ccccc2CCc2ccccc21)CN(C)C` (stereo not drawn) the Potency was “inactive”. For `CO/N=C(/C(=O)N[C@@H]1C(=O)N2C(C(=O)O)=C(COC(N)=O)CS[C@H]12)c1ccco1`, the Potency was “inactive”. With `COc1ccc(OC(=O)N(CC(=O)O)Cc2ccc(OCCc3nc(-c4ccccc4)oc3C)cc2)cc1` the Potency was “inactive”. For `CC(CN(C)C)C(C)(O)Cc1ccc(Cl)cc1` (stereo not drawn), the Potency was “inactive”. For `COC(=O)c1nc(Cl)c(Cl)nc1N`, the Potency was “inactive”. With `O=C(O)CCc1nc(-c2ccccc2)c(-c2ccccc2)o1` the Potency was “inactive”. For `CCC(OCCCOC)OC(C)=O` (stereo not drawn), the Potency was “inactive”. For `CC1=C(Br)C(=O)C(Br)=C/C1=C(/c1ccccc1S(=O)(=O)O)c1cc(Br)c(O)c(Br)c1C`, the Potency was 16.7 µM (active). For `CC1=Nc2ccc3ccccc3c2C1(C)C`, the Potency was “inactive”. With `CCCCN1CCCC1C(=O)Nc1c(C)cc(C)cc1C` (stereo not drawn) the Potency was “inactive”. For `CC(C)C(O)(c1ccc(OC(F)(F)F)cc1)c1cncnc1` (stereo not drawn), the Potency was “inactive”. In the case of `CC(CCC(=O)O)C(=O)O` (stereo not drawn), the Potency is reported as “inactive”. With `CN1C(=O)c2ccccc2C1=O` the Potency was “inactive”. In the case of `NCCNCCO`, the Potency is reported as “inactive”. In the case of `COc1cc(N)c(Cl)cc1C(=O)NC1CCN(CCCOc2ccc(F)cc2)CC1OC` (stereo not drawn), the Potency is reported as “inactive”. In the case of `CS(=O)(=O)c1ccc(-c2cn3ccccc3n2)cc1`, the Potency is reported as “inactive”.
